Records with an inconclusive call do not appear. Activity calls are given as the source filed them. The call rests on the fitted dose curve; in most records, active means well fitted activation curve with a large enough effect; inconclusive means small, poorly fitted or top-dose-only effect; inactive means no such curve, though single readings can be large or run the other way.
Assay: qHTS assay for re-activators of p53 using a Luc reporter: Hit Validation with no p53 Expressed; on activity change, positive = activation: 0% is about no effect
Settings: p53-null cells, luciferase reporter counter-screen; series mostly up to 46.1 µM; activity change, positive = activation: at the top concentration
Description: The p53 tumor suppressor plays a key role in suppression of tumorigenesis and in human carcinogenesis. It is frequently found inactivated in human cancers, mainly by point mutation. These point mutations are found in a wide variety of human cancers and a majority of them affect the DNA binding domain of the protein. The point mutations either alter native p53 conformation or abolish DNA contact. Additionally, cancer cells with p53 mutations are more resistant to chemo-radiation therapies.
This counter screen was run against the hits identified from the primary screen. It uses a cell line that was not transfected with p53. Compounds that show activity in this counter screen show unspecific activation of the assay system and are excluded from further consideration.
NIH Chemical Genomics Center [NCGC]
NIH Molecular Libraries Probe Production Centers Network [MLPCN]
Assay Provider (PI): Yi Sung, University of Michigan at Ann Arbor
5ul of 1000 cells per well are dispensed in all wells except column 4, into white solid-bottom TC-treated Kalypsys plates. The cells are kept in Opti-MEM and supplemented with 10% FBS and dispensed using a Multidrop (Thermo). Then using the Kalypsys pin-tool, 23nl of compounds are pinned. The compounds are starting concentration at 10mM, with 1:5 dilution, 4 points, and the control compound nocodazole is pinned in column 1 at 25mM, 1:3 dilution, in duplicate, 25mM nocodazole is pinned in column 2. Please note, all concentrations are working concentrations. 5ul of 1pM purified luciferase enzyme is dispensed using the Kalypsys dispenser in column 4. Plates are incubated for 24 hrs at 37 deg C, 5% CO2, and 95% humidity. Then 4ul of the detection reagent Amplite (ABD Bioquest) is added using the Kalypsys dispenser. Plates are incubated for 10 min at ambient room temperature and are then read on the ViewLux (Perkin Elmer) using a clear filter for a luminescent read-out.
With `Cc1cc(C(=O)N/N=C/c2cccn2C)n[nH]1` the “activity change, positive = activation” value was -21.3% (inactive). In the case of `COc1cccc(Oc2ccc(N)cn2)c1`, the “activity change, positive = activation” value is reported as -16.6% (inactive). For `CC(=O)Oc1ccc(Cl)cc1/C=C/c1ccc2ccccc2n1`, the Potency was 23100 nM (active). In the case of `N#C/C(=C/c1ccccc1[N+](=O)[O-])c1nc(C2CC2)cs1`, the “activity change, positive = activation” value is reported as 96% (inactive). For `CC(C)CCn1cnc2c(cnn2-c2ccc(F)cc2)c1=O`, the “activity change, positive = activation” value was 30% (inactive). In the case of `Cc1noc(C)c1C(=O)Nc1nc(-c2ccc(F)cc2)cs1`, the “activity change, positive = activation” value is reported as -37.1% (inactive). With `Cc1ccc(S(=O)(=O)CNC(=O)c2ccccc2)cc1` the “activity change, positive = activation” value was -19.2% (inactive). With `C/C(=N\N=c1/scc(C)n1Cc1ccco1)c1cccc([N+](=O)[O-])c1` the “activity change, positive = activation” value was 26.8% (inactive). In the case of `CN(C)c1ccc(N=Cc2nc(-c3ccccc3)oc2OC(=O)c2cccc(Cl)c2)cc1`, the “activity change, positive = activation” value is reported as 44.4% (inactive). For `Cc1ccc(C(=O)Nc2ncc3c(n2)CC(c2ccco2)CC3=O)cc1` (stereo not given), the “activity change, positive = activation” value was 65.3% (inactive). In the case of `COc1cc(/C=C/C(=O)N2C(=O)c3cccc(N)c3C2=O)cc(OC)c1OC`, the “activity change, positive = activation” value is reported as -11.8% (inactive). In the case of `CCN(CC)C(=O)CNC(=S)N(CCCN1CCOCC1)Cc1cccs1`, the “activity change, positive = activation” value is reported as 0.343% (inactive). For `COCCCNC(=O)Nc1ccc(Br)cc1Cl`, the “activity change, positive = activation” value was -16.6% (inactive). With `CC1CCCC(C)N1C(=O)CSc1nnc(-c2cccs2)o1` (stereo not given) the “activity change, positive = activation” value was 52.8% (inactive). In the case of `CCOC(=O)C(C(C)=O)C(c1ccc(OC)cc1)C(C(C)=O)C(=O)OCC` (stereo not given), the “activity change, positive = activation” value is reported as -8.98% (inactive). In the case of `COc1ccccc1NC(CC(=O)c1ccccc1)C(=O)OCC(=O)c1ccc(C)cc1` (stereo not given), the “activity change, positive = activation” value is reported as 99.4% (inactive). For `COCCn1c(SCC(=O)c2c(N)n(C3CC3)c(=O)[nH]c2=O)nnc1-c1cccc(C)c1`, the “activity change, positive = activation” value was -44.6% (inactive). In the case of `O=C(/C=C\Nc1cccc(F)c1)c1ccc2c(c1)OCO2`, the “activity change, positive = activation” value is reported as -22.4% (inactive). For `Cc1ccsc1/C=N/Nc1nc2ccccc2[nH]1`, the “activity change, positive = activation” value was 50.1% (inactive). With `COc1cc(CNC2CCCCCCC2)c(Br)cc1OCCO` the “activity change, positive = activation” value was 8.85% (inactive). In the case of `COc1ccc(CNc2nc(-c3ccccc3)nn2C(=O)c2ccc([N+](=O)[O-])cc2)cc1`, the “activity change, positive = activation” value is reported as 5.34% (inactive). For `Cc1cc(NC(=O)c2ccc3c(c2)OCCO3)no1`, the “activity change, positive = activation” value was -8.07% (inactive). With `CC1Cc2ccccc2N1C(=O)COC(=O)C1(c2ccccc2F)CCCC1` (stereo not given) the “activity change, positive = activation” value was -13.2% (inactive). In the case of `Cc1cccc(NC(=O)c2ccccn2)c1C`, the “activity change, positive = activation” value is reported as 32.6% (inactive). For `CCOC(=O)c1[nH]nc(C(=O)c2ccc(Br)cc2)c1O`, the “activity change, positive = activation” value was -4.51% (inactive). With `Cc1ccc(-c2nnc(SCc3ccccc3F)o2)cc1` the “activity change, positive = activation” value was 36.2% (inactive). In the case of `CC(C)CC(NC(=O)C1CCC(=O)N1)C(=O)NC(CC(C)C)C(=O)N1CCCC1C(N)=O` (stereo not given), the “activity change, positive = activation” value is reported as 64.4% (inactive). For `O=C(Nc1ccc(-c2nc3cc(Cl)ccc3c(=O)o2)cc1)c1ccco1`, the “activity change, positive = activation” value was -27.4% (inactive). With `O=C(/C=C/Nc1ccccc1C(=O)O)c1cccs1` the “activity change, positive = activation” value was 18% (inactive). In the case of `Clc1ccc(-c2nnc(SCc3ccon3)o2)c(Cl)c1`, the Potency is reported as 1840 nM (active). With `CN=c1scc(-c2cccs2)n1/N=C/c1ccc(O)c(O)c1O` the “activity change, positive = activation” value was 36.5% (inactive). In the case of `Cc1ccc(C(=O)CC(Nc2ccc(F)cc2)c2ccccc2)cc1` (stereo not given), the “activity change, positive = activation” value is reported as 78.9% (inactive). With `O=c1c2ccccc2oc2nc(-c3ccco3)n(-c3ccccc3)c(=O)c12` the “activity change, positive = activation” value was -16.3% (inactive). With `Cc1ccc(/C=N/NC(=O)c2cccs2)s1` the “activity change, positive = activation” value was 33.2% (inactive). For `COc1cccc(/C=N/Nc2cc(-n3nc(C)cc3-c3ccccc3)ncn2)c1O`, the “activity change, positive = activation” value was 63.3% (inactive). In the case of `O=C(COC(=O)CNC(=O)c1ccc([N+](=O)[O-])o1)Nc1ncc(C(F)(F)F)cc1Cl`, the “activity change, positive = activation” value is reported as 95.4% (inactive). For `COc1ccc(C(=O)C(CN2CCCC2)c2ccccc2)cc1` (stereo not given), the “activity change, positive = activation” value was -66% (inactive). For `O=C(Nc1ccc(N2CCCCCC2)cc1)c1ccc[nH]1`, the Potency was 1840 nM (active). In the case of `CN(C)CCN(CC1CCCN(Cc2ccccc2F)C1)C(=O)c1ccc(F)cc1` (stereo not given), the “activity change, positive = activation” value is reported as 17.2% (inactive). In the case of `CN1CCN(c2ncnc3c2cnn3-c2ccc(Cl)cc2)CC1`, the “activity change, positive = activation” value is reported as -9.81% (inactive).

Source: PubChem BioAssay AID624331 (National Center for Advancing Translational Sciences (NCATS), 2012)
Potency means the concentration at half of the fitted maximal effect.
